Measured values: PubChem BioAssay (NCATS)
Values joined by “and” are separate entries in the source; they are usually repeats but may differ in a detail not shown here. Equal entries are not always repeated. A number with no mark means an inactive call. Records with an inconclusive call do not appear. Where a call stands in place of a potency, no number is given. Active and inactive are the calls of the source. Unless noted, the call rests on the fitted dose curve.

Assays:
[1] = biological target: Androgen receptor (Homo sapiens) (UniProt P10275); experiment: qHTS assay for small molecule agonists of androgen receptor signaling (AID 588515; active means well fitted curve in the direction sought with a large enough effect in the signal ratio, with a control signal flat; the % refers to the signal ratio); conditions: AR-UAS-bla HEK293, beta-lactamase ratio, agonist 16 h; stronger effect = higher value
Outline: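 EC50 and efficacy came from Hill fits of titrations (up to 92 uM) normalized to 30 nM R1881 as 100% and DMSO as 0%. Compound exposure was 16 h at 37 C on AR-UAS-bla HEK293 cells, with a 405/460/530 nm CCF4 fluorescence read.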

[2] = biological target: Androgen receptor (Homo sapiens) (UniProt P10275); experiment: qHTS assay for small molecule antagonists of androgen receptor signaling (AID 588516; active means well fitted curve in the direction sought with a large enough effect in the signal ratio, with a control signal flat, not every such curve was filed as active; the % refers to the signal ratio)
Outline: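 Antagonist mode: inhibition of R1881-stimulated (10 nM final) bla reporter in GeneBLAzer AR HEK 293 cells, 16 h at 37C, compounds titrated. IC50 and efficacy from Hill-equation fits of 405/460–530 nm FRET ratios.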

[3] = biological target: Bile acid receptor (Homo sapiens) (UniProt Q96RI1); experiment: qHTS assay for small molecule antagonists of farnesoid X receptor signaling (AID 588526)
Outline: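 Concentration-response titrations were fitted to the Hill equation for half-maximal inhibition and maximal response, with data normalised to 50 uM chenodeoxycholic acid and DMSO control wells. Cells: FXR-UAS-bla HEK293T, dialyzed FBS.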

[4] = biological target: Glucocorticoid receptor (Homo sapiens) (UniProt P04150); experiment: qHTS assay for small molecule agonists of glucocorticoid receptor signaling (AID 588532; active means well fitted curve in the direction sought with a large enough effect in the signal ratio, with a control signal flat; the % refers to the signal ratio); conditions: HeLa MMTV-bla, beta-lactamase ratio, agonist, 18 h; activation: stronger effect = higher value, percent of dexamethasone control, DMSO zero
Outline: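 MMTV-bla HeLa, beta-lactamase reporter; medium with 1% charcoal/dextran-stripped FBS; cpds up to 92 uM, 18 h, 37 C; CCF4 readout 460/530 nm; Hill fit → EC50, efficacy vs 0.1 uM dexamethasone = 100%.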

[5] = biological target: Peroxisome proliferator-activated receptor gamma (Homo sapiens) (UniProt P37231); experiment: qHTS assay for small molecule agonists of peroxisome proliferator-activated receptor gamma signaling (AID 588536; active means well fitted curve in the direction sought with a large enough effect in the signal ratio, with a control signal flat, not every such curve was filed as active; the % refers to the signal ratio)
Outline: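 PPAR-gamma-UAS-bla HEK293 cells in medium with 1% charcoal/dextran-treated FBS were exposed to compounds for 16 h at 37 C. Beta-lactamase activity was read with CCF4 substrate (405 nm excitation, 460/530 nm emission).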

[6] = biological target: Peroxisome proliferator-activated receptor gamma (Homo sapiens) (UniProt P37231); experiment: qHTS assay for small molecule antagonists of peroxisome proliferator-activated receptor gamma signaling (AID 588537; active means well fitted inhibition curve with a large enough effect in the signal ratio, with a control signal flat, not every such curve was filed as active; the % refers to the signal ratio;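 further: reporter cells co-stimulated with 50 nM rosiglitazone agonist during compound treatment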)
Outline: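 PPAR-gamma-UAS-bla HEK293 cells (3000/well, 1% charcoal/dextran-stripped FBS) were preincubated 6-6.5 h at 37 C, given titrated compounds, then stimulated with 50 nM rosiglitazone for 16 h. Beta-lactamase activity was read with CCF4 dye; IC50 came from Hill fits.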

[7] = biological target: Thyroid hormone receptor beta (Homo sapiens) (UniProt P10828); experiment: qHTS assay for small molecule antagonists of thyroid hormone receptor beta signaling (AID 588547; active means well fitted inhibition curve with a large enough effect in the signal ratio, with a control signal flat, not every such curve was filed as active; the % refers to the signal ratio;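 further: cells stimulated with 0.4 nM T3 agonist during compound exposure; series mostly up to about 77 µM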); conditions: TR-UAS-bla HEK293, beta-lactamase ratio, antagonist mode, 18 h
Outline: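 TR-UAS-bla GripTite HEK293 cells in 2% charcoal/dextran FBS medium were preincubated 4 h at 37 C, given compound (0.59 nM to 92 uM) plus 0.4 nM T3 (final) for 18 h, then CCF4 for 2 h at RT; Hill fit gave IC50.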

[8] = qHTS assay for small molecule activators of the human pregnane X receptor (PXR) signaling pathway (AID 720659; call rule not given here)
[9] = biological target: Estrogen receptor (Homo sapiens) (UniProt P03372); experiment: qHTS assay for small molecule agonists of estrogen receptor alpha signaling (AID 588514); further: nearly all actives have a fitted effect of over 70% in size
Outline: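 Reporter-gene assay. […] controls beta-lactamase in HEK 293 GripTite cells; after 18 hrs with compound, CCF4 substrate is added for 2 hrs and fluorescence is read.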

[10] = qHTS assay for small molecule agonists of the antioxidant response element (ARE) signaling pathway (AID 651741; active means well fitted activation curve with a large enough effect in the signal ratio; the % refers to the signal ratio; further: potency means the concentration at half of the fitted maximal effect)
Outline: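 ARE-bla HepG2 cells (beta-lactamase reporter under ARE control) were plated at 2,000 cells/well, preincubated 5 h at 37 C/5% CO2, then treated with DMSO-dissolved compounds for 16 h at 37 C; LiveBLAzer B/G FRET substrate added, fluorescence read after 2 h at room temperature.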

[11] = biological target: Glucocorticoid receptor (Homo sapiens) (UniProt P04150); experiment: qHTS assay for small molecule antagonists of glucocorticoid receptor signaling (AID 588533; active means well fitted inhibition curve with a large enough effect in the signal ratio, with a control signal flat, not every such curve was filed as active; the % refers to the signal ratio;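 further: cells stimulated with 2 nM dexamethasone as agonist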)
Outline: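 Antagonist-mode qHTS: compound titrations added to GRE-bla HeLa cells, then dexamethasone 2 nM final; 18 h, 37 C. CCF4 FRET fluorescence normalized to dexamethasone and DMSO; IC50 from Hill fit.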

Estrogen receptor (Homo sapiens), sequence (P03372 whole entry, looked up): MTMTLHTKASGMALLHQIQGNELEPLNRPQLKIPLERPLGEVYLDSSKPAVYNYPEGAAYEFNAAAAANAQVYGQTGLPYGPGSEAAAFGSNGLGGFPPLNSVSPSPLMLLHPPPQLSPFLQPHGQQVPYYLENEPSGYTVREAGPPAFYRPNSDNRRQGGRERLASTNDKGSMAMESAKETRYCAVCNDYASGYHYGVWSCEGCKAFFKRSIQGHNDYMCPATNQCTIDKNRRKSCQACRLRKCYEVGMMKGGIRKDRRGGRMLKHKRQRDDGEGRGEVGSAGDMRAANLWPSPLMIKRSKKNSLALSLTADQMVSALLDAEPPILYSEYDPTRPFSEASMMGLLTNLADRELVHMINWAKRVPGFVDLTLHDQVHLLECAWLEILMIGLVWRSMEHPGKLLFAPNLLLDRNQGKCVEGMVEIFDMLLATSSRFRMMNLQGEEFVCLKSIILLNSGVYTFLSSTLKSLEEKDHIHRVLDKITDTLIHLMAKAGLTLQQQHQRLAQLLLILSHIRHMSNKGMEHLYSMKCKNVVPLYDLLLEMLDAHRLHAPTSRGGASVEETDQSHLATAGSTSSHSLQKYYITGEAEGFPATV
Peroxisome proliferator-activated receptor gamma (Homo sapiens), sequence (P37231 whole entry, looked up): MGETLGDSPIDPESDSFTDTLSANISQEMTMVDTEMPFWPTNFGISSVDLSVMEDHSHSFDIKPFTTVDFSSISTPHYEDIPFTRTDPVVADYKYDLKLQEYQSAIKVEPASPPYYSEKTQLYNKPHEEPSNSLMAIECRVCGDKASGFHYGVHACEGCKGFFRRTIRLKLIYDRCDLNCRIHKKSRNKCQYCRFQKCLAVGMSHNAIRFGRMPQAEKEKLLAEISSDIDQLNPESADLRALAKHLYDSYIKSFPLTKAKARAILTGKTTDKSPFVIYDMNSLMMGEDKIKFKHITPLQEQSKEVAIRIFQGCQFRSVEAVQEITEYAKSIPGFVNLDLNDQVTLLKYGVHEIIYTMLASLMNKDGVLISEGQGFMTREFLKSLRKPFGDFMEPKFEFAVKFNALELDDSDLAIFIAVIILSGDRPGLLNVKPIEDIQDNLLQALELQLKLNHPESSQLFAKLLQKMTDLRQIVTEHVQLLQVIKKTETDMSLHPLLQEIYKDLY
Thyroid hormone receptor beta (Homo sapiens), sequence (P10828 whole entry, looked up): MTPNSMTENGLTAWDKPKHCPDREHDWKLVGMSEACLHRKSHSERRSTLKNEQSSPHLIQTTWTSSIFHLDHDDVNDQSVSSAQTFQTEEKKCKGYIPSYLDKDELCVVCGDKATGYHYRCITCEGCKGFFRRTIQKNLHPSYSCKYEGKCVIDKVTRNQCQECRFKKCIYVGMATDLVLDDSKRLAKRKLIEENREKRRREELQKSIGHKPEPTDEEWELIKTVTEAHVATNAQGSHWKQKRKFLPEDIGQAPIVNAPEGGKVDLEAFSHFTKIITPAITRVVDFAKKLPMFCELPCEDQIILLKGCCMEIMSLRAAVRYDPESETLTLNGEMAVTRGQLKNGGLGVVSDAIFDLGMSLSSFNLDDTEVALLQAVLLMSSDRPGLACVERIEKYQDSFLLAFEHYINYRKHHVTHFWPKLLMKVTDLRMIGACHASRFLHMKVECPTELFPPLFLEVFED
Bile acid receptor (Homo sapiens), sequence (Q96RI1 whole entry, looked up): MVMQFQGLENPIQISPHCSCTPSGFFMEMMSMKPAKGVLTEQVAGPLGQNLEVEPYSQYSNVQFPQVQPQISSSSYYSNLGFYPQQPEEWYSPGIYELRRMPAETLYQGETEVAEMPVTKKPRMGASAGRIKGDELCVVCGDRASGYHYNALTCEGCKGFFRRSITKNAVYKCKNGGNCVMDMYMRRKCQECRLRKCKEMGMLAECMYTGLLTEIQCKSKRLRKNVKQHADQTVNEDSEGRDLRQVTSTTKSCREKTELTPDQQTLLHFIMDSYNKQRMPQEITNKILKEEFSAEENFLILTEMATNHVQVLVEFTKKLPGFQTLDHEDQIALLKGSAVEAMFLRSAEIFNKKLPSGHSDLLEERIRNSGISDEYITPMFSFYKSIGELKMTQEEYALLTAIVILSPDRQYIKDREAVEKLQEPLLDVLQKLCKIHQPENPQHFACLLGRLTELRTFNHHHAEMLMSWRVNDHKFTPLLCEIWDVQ
Glucocorticoid receptor (Homo sapiens), sequence (P04150 whole entry, looked up): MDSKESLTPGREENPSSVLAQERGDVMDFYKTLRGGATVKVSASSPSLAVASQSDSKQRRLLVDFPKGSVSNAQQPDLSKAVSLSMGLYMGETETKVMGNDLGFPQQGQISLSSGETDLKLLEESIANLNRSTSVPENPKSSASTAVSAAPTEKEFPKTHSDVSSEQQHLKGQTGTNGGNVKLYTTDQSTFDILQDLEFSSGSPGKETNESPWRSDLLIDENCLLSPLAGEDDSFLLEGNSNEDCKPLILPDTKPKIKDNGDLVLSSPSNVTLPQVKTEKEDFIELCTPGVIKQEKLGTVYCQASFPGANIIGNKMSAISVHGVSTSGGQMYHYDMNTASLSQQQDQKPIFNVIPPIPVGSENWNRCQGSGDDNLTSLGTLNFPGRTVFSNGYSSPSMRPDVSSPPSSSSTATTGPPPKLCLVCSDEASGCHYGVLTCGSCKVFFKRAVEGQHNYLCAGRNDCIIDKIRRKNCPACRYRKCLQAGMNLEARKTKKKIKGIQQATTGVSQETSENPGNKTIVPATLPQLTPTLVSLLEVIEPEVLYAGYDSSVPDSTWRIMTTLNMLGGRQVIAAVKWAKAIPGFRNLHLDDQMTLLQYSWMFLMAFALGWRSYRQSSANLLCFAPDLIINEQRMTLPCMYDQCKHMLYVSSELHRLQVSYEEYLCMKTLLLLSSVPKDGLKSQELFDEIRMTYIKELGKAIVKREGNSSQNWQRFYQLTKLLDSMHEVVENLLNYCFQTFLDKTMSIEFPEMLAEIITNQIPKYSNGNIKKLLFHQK
Androgen receptor (Homo sapiens), sequence (P10275 whole entry, looked up): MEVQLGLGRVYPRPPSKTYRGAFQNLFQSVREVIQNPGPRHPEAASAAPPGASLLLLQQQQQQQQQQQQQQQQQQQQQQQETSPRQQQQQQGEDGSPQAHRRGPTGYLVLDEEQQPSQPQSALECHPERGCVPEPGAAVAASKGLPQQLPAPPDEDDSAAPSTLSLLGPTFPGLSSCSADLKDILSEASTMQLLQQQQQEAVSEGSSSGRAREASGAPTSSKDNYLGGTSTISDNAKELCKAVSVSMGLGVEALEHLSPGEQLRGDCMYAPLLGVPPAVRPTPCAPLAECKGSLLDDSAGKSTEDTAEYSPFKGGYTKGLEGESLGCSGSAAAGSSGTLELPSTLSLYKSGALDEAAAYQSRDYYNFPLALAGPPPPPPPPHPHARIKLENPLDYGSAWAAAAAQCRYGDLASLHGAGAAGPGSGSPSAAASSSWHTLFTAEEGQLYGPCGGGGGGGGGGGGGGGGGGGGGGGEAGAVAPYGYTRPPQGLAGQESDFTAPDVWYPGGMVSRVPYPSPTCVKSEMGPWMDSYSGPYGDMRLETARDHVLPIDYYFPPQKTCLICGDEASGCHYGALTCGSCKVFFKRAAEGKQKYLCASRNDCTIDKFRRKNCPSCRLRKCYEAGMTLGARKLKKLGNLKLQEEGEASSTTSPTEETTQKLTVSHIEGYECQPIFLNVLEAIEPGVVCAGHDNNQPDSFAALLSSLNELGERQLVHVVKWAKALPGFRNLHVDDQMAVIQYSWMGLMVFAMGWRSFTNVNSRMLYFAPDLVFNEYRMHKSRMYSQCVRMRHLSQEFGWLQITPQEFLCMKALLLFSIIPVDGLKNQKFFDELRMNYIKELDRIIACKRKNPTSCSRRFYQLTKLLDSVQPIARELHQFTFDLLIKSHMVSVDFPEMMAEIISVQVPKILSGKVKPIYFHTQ

Structure (SMILES): COc1cc(OC)nc(NC(=O)NS(=O)(=O)c2cc(NC=O)ccc2C(=O)N(C)C)n1
- activation [1]: 1.85%
- Potency [2]: inactive
- Potency [3]: inactive
- activation [4]: -12.6%
- Potency [5]: inactive
- Potency [6]: inactive
- activity change % (negative = inhibition) [7]: -8.65%
- outcome [8]: inactive

Structure (SMILES): Cn1c(-c2ccccc2)cc(-c2ccccc2)[n+]1C
- Potency [9]: inactive
- activation [4]: -9.09%
- Potency [5]: inactive
- Potency [6]: inactive

Structure (SMILES): CCC[CH2][Sn](=[O])[CH2]CCC
- activation [1]: 0.348%
- activation [4]: -3.35%
- Potency [5]: inactive
- Potency [6]: inactive
- activity change % (negative = inhibition) [7]: -7.82%
- Potency [10]: inactive
- outcome [8]: inactive

Structure (SMILES): CCCOc1nn(C(=O)NS(=O)(=O)c2ccccc2C(=O)OC)c(=O)n1C
- activation [1]: 9.43%
- activation [4]: -2.11%
- Potency [11]: inactive
- Potency [5]: inactive
- Potency [6]: inactive
- outcome [8]: inactive

Structure (SMILES): ClC1=C(Cl)[C@@]2(Cl)[C@H]3C[C@@H](Cl)[C@H](Cl)[C@H]3[C@@]1(Cl)C2(Cl)Cl
- activation [1]: -0.104%
- activation [4]: -9.73%

Structure (SMILES): C=CCOC(=O)C(C)(C)OC(=O)c1cc(-n2c(=O)cc(C(F)(F)F)n(C)c2=O)ccc1Cl
- Potency [9]: inactive
- activation [4]: -1.05%
- Potency [11]: inactive
- Potency [5]: inactive
- Potency [6]: inactive
- activity change % (negative = inhibition) [7]: -9.78%

Structure (SMILES): COc1ccc(/C(=C/C(=O)N2CCOCC2)c2ccc(Cl)cc2)cc1OC
- activation [1]: -2.83%
- Potency [2]: inactive
- Potency [11]: inactive
- Potency [5]: inactive
- Potency [6]: inactive
- Potency [10]: inactive

Structure (SMILES): CON(C)C(=O)Nc1ccc(Cl)c(Cl)c1
- Potency [9]: inactive
- activation [4]: -2.11%
- Potency [11]: inactive
- Potency [5]: inactive

Structure (SMILES): C[C@H]1[C@H](c2ccc(Cl)cc2)SC(=O)N1C(=O)NC1CCCCC1
- activation [1]: -15.6%
- activation [4]: -1.81%
- Potency [11]: inactive
- Potency [10]: 54.5 µM (active)

Structure (SMILES): ClC1=C(Cl)C2(Cl)C3C4OC4C(Cl)C3C1(Cl)C2(Cl)Cl (stereo not given)
- Potency [9]: inactive
- Potency [11]: inactive
- Potency [5]: inactive
- Potency [6]: inactive
- activity change % (negative = inhibition) [7]: 16.3%

Structure (SMILES): COC(=O)c1c(C(F)F)nc(C(F)(F)F)c(C2=NCCS2)c1CC(C)C
- activation [1]: -1.74%
- Potency [2]: inactive
- Potency [5]: inactive
- activity change % (negative = inhibition) [7]: -8.88%

Structure (SMILES): CCOP(=S)(OCC)SC(CCl)N1C(=O)c2ccccc2C1=O (stereo not given)
- activation [1]: -16.4%
- Potency [2]: inactive
- activity change % (negative = inhibition) [7]: 7.21%
- Potency [10]: 27.3 µM (active)

Structure (SMILES): CC(C)N1C(=O)N(c2ccccc2)CSC1=NC(C)(C)C
- activation [1]: -16.2% and -14%
- activation [4]: -1.49% and -3.83%
- Potency [6]: inactive
- Potency [10]: 68.6 µM (active) and 61.1 µM (active)

Structure (SMILES): N#Cc1cc(I)c(O)c(I)c1
- activation [1]: 6.03%
- Potency [2]: inactive
- Potency [10]: 30.6 µM (active)
- outcome [8]: inactive

Structure (SMILES): CCOP(=S)(OCC)SCSP(=S)(OCC)OCC
- Potency [9]: inactive
- activation [4]: -1.05%
- Potency [5]: inactive
- Potency [6]: inactive

Structure (SMILES): O=CNC(N1CCN(C(NC=O)C(Cl)(Cl)Cl)CC1)C(Cl)(Cl)Cl (stereo not given)
- activation [1]: 14.6%
- activation [4]: -2.65%
- Potency [11]: inactive
- Potency [5]: inactive
- Potency [6]: inactive
- activity change % (negative = inhibition) [7]: -18.1%

Structure (SMILES): N#CCNC(=O)c1cnccc1C(F)(F)F
- activation [1]: 4.4%
- activation [4]: 0.151%
- Potency [11]: inactive
- Potency [5]: inactive
- Potency [6]: inactive
- activity change % (negative = inhibition) [7]: 15.2%
- Potency [10]: inactive
- outcome [8]: inactive

Structure (SMILES): Cc1cc(Cl)ccc1O[C@H](C)C(=O)O
- Potency [9]: inactive
- Potency [6]: inactive
- activity change % (negative = inhibition) [7]: 17.7%
- outcome [8]: inactive

Structure (SMILES): CNP(=O)(OC)Oc1ccc(C(C)(C)C)cc1Cl (stereo not given)
- Potency [9]: inactive
- activation [4]: 0.207%
- Potency [10]: 61.1 µM (active)

Structure (SMILES): Brc1ccc(Oc2ccccc2)cc1
- Potency [9]: inactive
- activation [4]: 1.51%
- Potency [5]: inactive
- Potency [6]: inactive
- activity change % (negative = inhibition) [7]: -9.48%
- outcome [8]: inactive

Structure (SMILES): Cc1ccn2nc(S(=O)(=O)Nc3c(F)cccc3F)nc2n1
- Potency [3]: inactive
- Potency [5]: inactive
- Potency [6]: inactive
- outcome [8]: inactive

Structure (SMILES): CCC[CH2][Sn]([CH2]CCC)([CH2]CCC)[CH2]CCC
- Potency [3]: inactive
- activation [4]: -2.61%
- Potency [11]: inactive
- Potency [6]: inactive
- activity change % (negative = inhibition) [7]: -9.45%
- Potency [10]: inactive
- outcome [8]: inactive

Structure (SMILES): COCC(=O)N(c1c(C)cccc1C)N1CCOC1=O
- Potency [3]: inactive
- Potency [10]: inactive
- outcome [8]: inactive

Structure (SMILES): CC1(C)[C@H](C(=O)O[C@H](C#N)c2cccc(Oc3ccccc3)c2)[C@@H]1C=C(Br)Br
- activation [1]: -5.24%

Structure (SMILES): CCC(C)c1ccc(O)cc1 (stereo not given)
- Potency [3]: inactive
- activation [4]: 2.12%
- activity change % (negative = inhibition) [7]: 6.18%
- outcome [8]: inactive

Structure (SMILES): CCOc1cc(C(C)(C)C)ccc1C1COC(c2c(F)cccc2F)=N1 (stereo not given)
- activation [1]: -19.9%
- activity change % (negative = inhibition) [7]: -28.7%
- Potency [10]: 12.2 µM (active)

Structure (SMILES): Nc1nc(N)nc(N)n1
- Potency [3]: inactive
- Potency [5]: inactive
- activity change % (negative = inhibition) [7]: -6.25%
- outcome [8]: inactive

Structure (SMILES): CCCOCC(=Nc1ccc(Cl)cc1C(F)(F)F)n1ccnc1
- Potency [3]: inactive
- activation [4]: -3.28%
- Potency [11]: inactive
- Potency [10]: 19.3 µM (active)

Structure (SMILES): CCNc1nc(NC(C)C)nc(OC)n1
- Potency [3]: inactive
- activation [4]: -1.69%
- Potency [11]: inactive
- Potency [5]: inactive
- Potency [10]: inactive
- outcome [8]: inactive
